A selection: hits, their analogues and other compounds. The true share with any hit is near 3.5%.
TEAD-YAP inh – TEAD-YAP interaction inhibition, primary screen, TEAD-YAP interaction inhibitor project, luminescence, HEK-TIYL cells; 1.4% of 640,000 active; TEAD-Gal4/YAP UAS-luciferase luminescence; inhibition, % at 9.12 µM; AID 1259422, 2018; in the data active = inhibition above about 32%
MITF primary – MITF inhibitors, primary screen, biochemical, AlphaScreen, human; Microphthalmia-associated transcription factor (Homo sapiens), O75030; AlphaScreen MITF homodimerization, bead proximity signal; inhibition, % at 2.6 µM; 0.91% of 650,000 active; AID 1259374, 2018; in the data active = inhibition above about 50%
Target sequence (O75030 whole entry, looked up): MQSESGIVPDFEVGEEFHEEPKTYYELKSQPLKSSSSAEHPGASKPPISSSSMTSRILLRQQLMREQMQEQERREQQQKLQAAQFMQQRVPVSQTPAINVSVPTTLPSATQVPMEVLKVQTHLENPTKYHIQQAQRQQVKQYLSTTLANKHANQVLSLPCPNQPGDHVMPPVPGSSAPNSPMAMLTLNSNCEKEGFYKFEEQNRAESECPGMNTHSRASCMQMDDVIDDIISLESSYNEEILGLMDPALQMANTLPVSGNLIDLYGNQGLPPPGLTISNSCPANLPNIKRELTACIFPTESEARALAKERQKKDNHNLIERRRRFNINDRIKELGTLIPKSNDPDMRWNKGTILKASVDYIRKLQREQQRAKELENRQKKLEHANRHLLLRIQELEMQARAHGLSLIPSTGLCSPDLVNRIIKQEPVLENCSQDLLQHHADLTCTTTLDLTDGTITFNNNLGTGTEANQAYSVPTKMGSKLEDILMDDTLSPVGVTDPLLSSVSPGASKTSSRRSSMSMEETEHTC
GPR151 ag – activators of human GPR151, primary screen, cell-based, PathHunter beta-arrestin, luminescence; G-protein coupled receptor 151 (Homo sapiens), Q8TDV0; PathHunter beta-arrestin GPR151 cells; activation, % at 11.2 µM; 1% of 650,000 active; in the data active = activation above about 4.9%
FBW7 act – FBW7 E3 ligase activators, primary screen, biochemical, AlphaScreen, human; F-box/WD repeat-containing protein 7 (Homo sapiens), Q969H0; AlphaScreen FBW7–phospho-cyclin E peptide binding, activator screen; normalized activity (activation), % at 26.1 µM; 0.13% of 650,000 active; AID 1259310, 2017; in the data active = normalized activity above about 1.9%;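 also: purified mutant Fbw7 with reduced substrate affinity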
Each line names hits and unclear results; the compound was inactive in the other large screens.

O=C(N/N=C/c1cccc2ccccc12)c1n[nH]c2c1CCC2	TEAD-YAP inh 47
Oc1ccccc1N1CCN(c2ncnc3sccc23)CC1	TEAD-YAP inh 56
Cc1ccc(OCCCCCNCCO)cc1	none
O=c1[nH]nc(N/N=C/c2c(O)ccc3ccccc23)c(=O)[nH]1	none
O=C(c1cccc(OC2CCN(Cc3ccncc3)CC2)c1)N1CCCC(CO)C1 (stereo unspecified)	none
O=C(O)c1ccc(NCCSCc2ccccc2)c([N+](=O)[O-])c1	TEAD-YAP inh 35
CC(=O)Nc1cccc(NC(=O)CSc2nc(-c3ccco3)cc(C(F)(F)F)n2)c1	TEAD-YAP inh 42
Oc1ccc(CCNc2nc(Nc3ccncc3)nc3c2ncn3-c2ccccc2)cc1	TEAD-YAP inh 56
COc1ccc(C(=O)CC(NCc2cccnc2)C(=O)O)cc1 (stereo unspecified)	none
CCOc1ccccc1NC(=O)C(=O)N/N=C/c1cccc(OC)c1O	TEAD-YAP inh 79
COc1ccc(C(c2ccccn2)N(C)C(=O)C2CCN(S(C)(=O)=O)CC2)cc1 (stereo unspecified)	none
O=S(=O)(c1ccc(Cl)cc1)N1CCN(Cc2ccccc2C(F)(F)F)CC1	none
O=C1Nc2cc(C(=O)N3CCN(c4cccc(Cl)c4)CC3)ccc2Sc2ccccc21	none
CC(C)CNC(=O)C(=O)NNC(=O)c1ccc([N+](=O)[O-])cc1	none
C/C(CC(=O)Nc1cc(C)ccn1)=N\NC(=O)COc1ccc(Br)c(C)c1	none
Cc1cc(Nc2ccc(F)c(Cl)c2)nc(-n2nc(C)cc2C)n1	none
CCCOc1ccc2nc(NC(=O)OC)[nH]c2c1	TEAD-YAP inh 34
COc1ccccc1Nc1nc(Cl)cc(N)c1[N+](=O)[O-]	none
Cc1cccc(-n2c(SCC(=O)N3CCOCC3)nnc2-c2ccccn2)c1C	none
CCOC(=O)c1ccc(Nc2ccc([N+](=O)[O-])c3nonc23)cc1	FBW7 act 1.9
OC[C@@H]1CCCN1c1ccnc2c(-c3ccc(F)c(Cl)c3)cnn12	TEAD-YAP inh 83
CN1C(=O)C(C)(C)c2cc(S(=O)(=O)Nc3ccc(F)cc3)ccc21	none
COCCn1c(C)cc(C(=O)CSc2nnc3ccccn23)c1C	TEAD-YAP inh 55
Cc1cc2c(cc1C)C(c1ccccc1OC(C)C)CC(=O)N2 (stereo unspecified)	TEAD-YAP inh 55
O=C(Nc1nc2ccccc2n1Cc1ccccc1Cl)c1ccccc1	none
CN(C)c1ccc(/C=C/c2sc3ccc4ccccc4c3[n+]2C)cc1	TEAD-YAP inh 53
C/C(=N\Nc1cccc(C(F)(F)F)c1)C1CC1	FBW7 act 3.4
CCOC(=O)c1cc(Cc2ccccc2)sc1NC(=S)NN1CCN(C)CC1	none
CCCc1cc(N2CCN(c3ccc(C(C)=O)cc3)CC2)n2cnnc2n1	TEAD-YAP inh 42
CC(=O)Nc1ccc(NC2=C/C(=N/S(=O)(=O)c3ccccc3)c3ccccc3C2=O)cc1	TEAD-YAP inh 99
COc1ccc(Nc2nc(N)c3ccccc3n2)cc1	TEAD-YAP inh 73
COc1ccc(N2CCN(C(C)CC(=O)O)CC2)cc1 (stereo unspecified)	MITF primary 72
Cc1ccc(-n2nc3c(c2NC(=O)C2CCCC2)CSC3)c(C)c1	FBW7 act 1.9
CCOc1ccccc1NC(=O)C(=O)N/N=C/c1cccc(Cl)c1Cl	none
Cc1ccc(C(=O)N/C(=C/c2ccc(-c3ccc(Cl)cc3)o2)C(=O)NCc2ccccc2)cc1	none
CC(C)c1ccc(C(=O)CSc2ncn[nH]2)cc1	TEAD-YAP inh 37.2
COc1ccccc1-c1cnc2ccc(NCc3cccs3)nn12	FBW7 act 1.9
Cc1cc(-c2csc(N)n2)c(C)n1CC1CCCO1 (stereo unspecified)	none
O=C(Nc1ccc(Cl)c(Cl)c1)c1ccc(F)c(S(=O)(=O)N2CCCc3ccccc32)c1	TEAD-YAP inh 49
Cc1ccc(OCc2nc(-c3ccc(NC(=O)Cn4cc([N+](=O)[O-])cn4)cc3)no2)cc1C	none
O=C1OC(/C=C/c2ccccc2)=NC/1=C/c1cccc(Cl)c1Cl	none
COc1cccc2cc(C(=O)Nc3ccc(CC(=O)O)cc3)c(=O)oc12	TEAD-YAP inh 72
COc1ccc(C(=O)Nn2c(SCC(=O)Nc3ccc(C)cc3)nc3ccccc3c2=O)cc1	TEAD-YAP inh 88
Cc1ccccc1Nc1cc(N2CCOCC2)c2noc3c2c1C(=O)c1ccccc1-3	MITF primary 55
O=C(CCc1ccccc1)NNc1c(F)c(F)cc(F)c1F	none
Cc1cc(OCC(=O)Nc2ccncc2)cc(C)c1Br	TEAD-YAP inh 32.7
COCCn1c(C)cc(C(=O)CSc2ccc(Cl)cc2)c1C	TEAD-YAP inh 88
C=CCN1C(=O)/C(=C\c2ccc(-c3cccc(C(=O)O)c3)o2)C(=O)NC1=S	MITF primary 63.6
O=C(CCc1nc2ccccc2s1)c1ccccc1	FBW7 act 2.0
CCNc1nc(Nc2cc(OC)c(OC)c(OC)c2)c2ncn(Cc3ccc(C(F)(F)F)cc3)c2n1	TEAD-YAP inh 52
CCOC(=O)N1CCN(S(=O)(=O)c2ccc(C(=O)Nc3ccc(C(C)=O)cc3)cc2)CC1	none
COc1ccc(-c2nc(NCCO)c3ncn(-c4ccccc4)c3n2)cc1	TEAD-YAP inh 61
CCOC(=O)C1=C(C)NC(=S)NC1c1ccccc1OCC(=O)Nc1ccc(C)cc1 (stereo unspecified)	TEAD-YAP inh 36
Cc1ccc2nc(C)c(C(=O)N3CCCC3)n2c1	none
CCCOc1ccc(/C=C2/C(=O)ON=C2C)cc1OCC	none
Cc1nc2c(c(=O)[nH]1)CN(C(=O)C(c1ccccc1)C1CCCCC1)CC2 (stereo unspecified)	none
Cc1cccc(C)c1NC(=O)c1nc(S(C)(=O)=O)ncc1Cl	none
COc1cc([C@@H]2c3cc4c(cc3[C@H](O)C3COC(=O)[C@@H]32)OCO4)cc(OC)c1OC (stereo partly specified)	TEAD-YAP inh 55
COc1ccc(N=C2NC(=O)/C(=C\c3cc(OC)ccc3OC)S2)cc1	none
CCN1C(=O)NC(=O)/C(=C\c2cc(C)n(-c3ccc(O)cc3)c2C)C1=O	none
Cc1cccc2ccc(/C=C/c3ccc(N(C)C)cc3)[n+](C)c12	TEAD-YAP inh 93
CCNc1ccc(C(=O)OCC)cc1[N+](=O)[O-]	none
C=CCN1C(=O)/C(=C/c2ccc(OCc3cccc(C(=O)O)c3)cc2)C(=O)NC1=S	TEAD-YAP inh 78.8
CCCCN(C)C(=O)CC(NS(=O)(=O)c1ccc(F)cc1)c1ccc(OC)cc1 (stereo unspecified)	none
COc1ccc2cc3c(N)nn(C(=O)c4ccccc4F)c3nc2c1	TEAD-YAP inh 55
O=C1c2ccc3c4c(ccc(c24)C(=O)N1CCCCO)C(=O)N(CCCCO)C3=O	TEAD-YAP inh 79
